# Screening results as filed in PubChem BioAssay.
# RE007 growth inh = less growth of the S. pombe RE007 Vpr strain; Potency, µM (titrated, usually from 92.2 µM), usual class: inhibitors; S. pombe RE007 Vpr strain, BacTiter-Glo ATP luminescence, 24 h; actives 0.21% (n = 360,000); AID 651644; active = well fitted falling curve with a large enough effect; inconclusive = small, poorly fitted or top-dose-only effect; inactive = no such curve, though single readings can be large or run the other way; also: nearly all actives have a fitted effect of over 50% in size
#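 Fission yeast strain RE007, carrying one chromosomally integrated HIV-1 vpr copy, was seeded at OD 0.01 in PMG+AL medium with 23 nL pinned compound. After 24 h at 30 °C and 99% humidity, viability was read by BacTiter-Glo luminescence.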
# LmPK inh = inhibitors of Leishmania mexicana pyruvate kinase; purified LmPK, Kinase-Glo ATP luminescence, 1 h; Potency, µM (doses to about 57.5 µM), most hits filed as inhibitors; actives 0.37% (n = 290,000); AID 1721
#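 Screened at intermediate enzyme activity to detect both inhibitors and activators: LmPK at 0.1 nM, with a 0.5 nM enzyme column as activation reference. PEP 0.5 mM, ADP 0.1 mM; ATP detected by luminescence after 1 h.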
# Cycloheximide cs = counter-screen for Shiga toxin inhibitors: cycloheximide protein synthesis inhibition; cell reporter, cycloheximide protein synthesis inhibition counterscreen; max response, %; actives 12% (n = 300,000); AID 2314; in the data active = max response mostly above about 13%, no sharp cut-off; inactive = mostly below about 14%; also: read at 38.3 µM for the half of the compounds with a filed dose
# Shiga inhibitor = Shiga toxin inhibition | inhibition, % at 38.7 µM | actives 9.2% (n = 290,000) | Vero cells, Shiga toxin protein synthesis inhibition reporter; in the data active = inhibition mostly above about 28%, no sharp cut-off; inactive = mostly below about 43%
# Tb PYK inh = T. brucei pyruvate kinase inhibition. Q57TT1. TbPYK enzyme, Kinase-Glo Plus ATP luminescence, 45 min. Potency, µM (top dose mostly 76.8 µM), most hits filed as inhibitors. actives 0.12% (n = 410,000). AID 624173; also: nearly all actives have a fitted effect of over 50% in size
#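 Assay buffer: 50 mM TEA pH 7.2, 100 mM KCl, 10 mM MgCl2, 0.05% BSA, 0.01% Tween-20. Pyruvate kinase from T. brucei plus substrate met compound, then ADP (130 uM final). Luminescence was read post 45 min RT.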
# Giardia FBPA inh = inhibitors of Giardia lamblia fructose-1,6-bisphosphate aldolase. A8B2U2. purified Giardia FBPA. Potency, µM (doses to about 59.6 µM), usual class: inhibitors. actives 0.71% (n = 290,000); also: nearly all actives have a fitted effect of over 55% in size
# Target sequence (A8B2U2 whole entry, looked up): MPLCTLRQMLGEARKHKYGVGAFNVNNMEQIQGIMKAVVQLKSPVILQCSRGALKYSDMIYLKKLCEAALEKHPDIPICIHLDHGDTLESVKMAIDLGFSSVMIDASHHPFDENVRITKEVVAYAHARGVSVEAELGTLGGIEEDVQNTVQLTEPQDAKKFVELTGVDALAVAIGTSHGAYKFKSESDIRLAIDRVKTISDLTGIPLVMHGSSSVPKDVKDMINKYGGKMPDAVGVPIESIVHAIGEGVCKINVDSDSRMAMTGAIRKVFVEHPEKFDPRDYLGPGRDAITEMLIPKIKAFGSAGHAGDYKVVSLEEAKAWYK
#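 Giardia FBPA (40 nM reagent) was preincubated 10 min at RT with compound (up to 57.5 uM final), then substrate plus GAPDH/TPI/NAD/arsenate coupling system with diaphorase/resazurin was added; resorufin fluorescence (525/598 nm) was read after 20 min.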
# A number is an active result; . = inactive; ? = inconclusive; / = no result given; [ ] = dose if it differs, or a comment. Only a selection was taken, and hits are over-represented in it overall. Unless noted, calls follow the shape of the dose curve; as a rule, active = well fitted curve in the direction sought with a large enough effect; inconclusive = small, poorly fitted or top-dose-only effect, or another doubt; inactive = no such curve, though single readings can be large; an effect the other way counts as inactive or inconclusive.
SMILES,RE007 growth inh,LmPK inh,Cycloheximide cs,Shiga inhibitor,Tb PYK inh,Giardia FBPA inh
O=Cc1ccc(-c2nc3ccccc3s2)o1,.,16µM,29,61,.,.
COc1ccc(S(=O)(=O)N2CCOCC2)cc1NC(=O)CCOc1ccc(C(C)(C)C)cc1,.,/,/,/,.,/
Cc1ccc(-n2c(C)cc(C(=O)CSc3nnnn3C)c2C)cc1,.,.,52.9,66.1,.,.
CC(C)Oc1ccc(CNC(=O)c2cccc(NC(=O)c3nsc4ccccc34)c2)cc1,/,/,/,/,.,/
O=C(N/N=C/c1cccc2ccccc12)c1cc(C2CC2)[nH]n1,.,.,22.0,74.8,.,.
O=C(N/N=C/c1ccc(O)cc1)/C(=C/c1ccccc1)CCO,.,.,14.0,.,.,.
COc1c(C)cc(C(=O)C2CCCN(C(=O)c3cc4nc(C)cc(C)n4n3)C2)cc1C (stereo unspecified),.,.,.,25,.,.
CCOC(=O)c1c(NC(=O)CCN2C(=O)c3ccccc3C2=O)sc(C(=O)OC(C)C)c1C,.,.,.,.,.,.
O=C(O)c1ccc(N/N=C/C2=C(N3CCOCC3)C(=C\c3ccccc3)/CC2)cc1,?,.,37.6,74.4,.,.
N#C/C(=C\c1ccc(Cl)c([N+](=O)[O-])c1)c1ccccn1,.,.,.,.,.,.
CC1CCN(c2ccc(C(=O)NCCc3ccccc3)cn2)CC1,.,.,27,99,.,.
O=C(N/N=C/c1ccc(Cl)cc1)c1sccc1OCc1ccc(F)cc1,.,.,26.6,.,.,.
Cc1ccccc1-c1nnc(SCC(=O)N2CCCC2)o1,.,.,44.4,79.6,.,.
Cc1cc(NC(=O)COc2ccc3ccccc3c2)no1,.,.,31,.,.,.
CN(C)c1ccc(-c2cc(NC=O)c3ncc(-c4ccc(F)c(Cl)c4)n3c2)cc1,.,/,/,/,.,/
O=C(CSCc1cnn(-c2ccccc2)c1-n1cccc1)NCc1ccc(F)cc1,/,/,/,/,.,/
Cc1ccc(N/N=C(\Cc2nc3ccccc3[nH]2)c2ccccc2)cc1,.,.,35,48,.,.
O=C1NC2(CCCCC2)N=C1c1ccc(F)cc1,.,.,.,.,.,.
Cc1ccc2ncc3c(-c4ccc(F)cc4)nn(-c4cccc(F)c4)c3c2c1,/,/,/,/,.,/
CCC1=C2CC[C@H]3C(=O)N(CC(=O)OC)C(=O)[C@H]3[C@H]2[C@@]2(C)C(=NCCc3c[nH]c4ccccc34)OC(=O)N2C1=O,/,/,/,/,/,.
Cc1ccc(S(=O)(=O)Oc2cccc(/C=N/n3cnnc3)c2)cc1,.,.,.,.,.,.
Nc1nonc1-n1nnc(C(=O)N/N=C/c2ccc(OCc3cccc(Cl)c3)cc2)c1CN1CCCCC1,.,.,27,.,.,.
O=C(c1ccccc1)C1OC1C(=O)c1ccccc1 (stereo unspecified),.,/,/,/,.,/
Cc1cc(C)c(NC(=O)CN(C)S(=O)(=O)c2ccc3c(c2)CCC(=O)N3)c(C)c1,/,/,/,/,.,/
CCN1/C(=C/c2cc[n+](CCCS(=O)(=O)[O-])c3ccccc23)Sc2ccccc21,.,.,.,.,.,.
SMILES,RE007 growth inh,LmPK inh,Cycloheximide cs,Shiga inhibitor,Tb PYK inh,Giardia FBPA inh
CC(=O)Nc1ccc(S(=O)(=O)N2CCN(S(=O)(=O)c3ccccc3)CC2)cc1,.,.,.,.,.,.
O=C(O)c1cccc(-c2ccc(/C=N/NC(=O)c3cccnc3)o2)c1,.,.,82.6,170.5,.,.
O=C1c2ccccc2-c2ccc(C(=O)N3CCCCC3)cc21,.,.,31.0,.,.,.
CC(C)(C)OC(=O)NCc1ccc(CNC(=O)c2nc[nH]c2C(=O)N2CCN(C(=O)OC(C)(C)C)CC2)cc1,.,/,/,/,.,/
O=C(O)CCc1nc(-c2cccs2)no1,.,.,.,.,.,.
COc1ccccc1CNC(=O)COc1cc(=O)n(C)c2ccccc12,/,/,/,/,.,/
O=C(O)CCc1nc(-c2ccccc2)no1,.,.,.,.,.,.
Oc1cccc(C=NCc2ccccc2)c1,.,.,.,.,.,.
